Reference: PubChem BioAssay (NCI)
About 79,000 compounds went through this panel and 15% of them were active in at least one assay; those are over-represented in the sample as a whole. The source made the active and inactive calls. No stated cut-off is given here; in the data, active means growth inhibition above about 70%; inactive means the rest.

Key:
[1] = NCI Yeast Anticancer Drug Screen. Data for the rad52 strain (AID 147);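 further: 0% = growth of vehicle-treated control cultures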; details: S. cerevisiae rad52 mutant growth inhibition, hits give high values
In short: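 Compounds are applied to a genetically defined yeast strain lacking normal DNA damage repair, and inhibition of growth is expressed relative to cultures given vehicle only.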

[2] = NCI Yeast Anticancer Drug Screen. Data for the wt1 strain (AID 149);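 further: 0% = growth of vehicle-treated wt1 cultures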; details: S. cerevisiae wt1 strain (SPY 50644) growth inhibition, hits give high values
In short: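 The wt1 strain was treated with compounds, and growth was compared with vehicle-treated cultures to give inhibition.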

[3] = NCI Yeast Anticancer Drug Screen. Data for the rad50EPP+ strain (AID 151);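 further: 0% = growth of vehicle-treated control cultures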; details: S. cerevisiae rad50 mutant strain, hits give high values
In short: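 Compounds were applied to the rad50EPP+ yeast strain, which bears a defined DNA repair alteration, and growth inhibition was determined relative to vehicle-treated cultures.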

[4] = NCI Yeast Anticancer Drug Screen. Data for the rad50 strain (AID 155);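 further: 0% = growth of vehicle-only cultures of the same strain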; details: S. cerevisiae rad50 strain growth inhibition, hits give high values
In short: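 Cells are treated with compound, grown, and their growth is then scored against vehicle-only cultures of the same repair-deficient yeast strain.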

[5] = NCI Yeast Anticancer Drug Screen. Data for the mec2-1 strain (AID 157); details: S. cerevisiae mec2-1 strain, hits give high values
In short: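 Strain: mec2-1 (DNA repair/cell cycle alteration). Compound exposure, then growth measured; inhibition expressed relative to vehicle.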

[6] = NCI Yeast Anticancer Drug Screen. Data for the rad14 strain (AID 159);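 further: 0% = growth of vehicle-treated control cultures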; details: S. cerevisiae rad14 strain growth inhibition, hits give high values
In short: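 Readout: yeast growth inhibition, referenced to vehicle-only cultures. Strain bears a defined alteration in DNA damage repair.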

[7] = NCI Yeast Anticancer Drug Screen. Data for the sgs1 mgt1 strain (AID 161);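 further: 0% = growth of cultures given vehicle only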; details: S. cerevisiae sgs1 mgt1 strain, hits give high values
In short: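 Read-out: growth inhibition vs vehicle controls. Cells: mutant yeast strain deficient in DNA damage repair.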

[8] = NCI Yeast Anticancer Drug Screen. Data for the CLN2oe strain (AID 163);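 further: 0% = growth of vehicle-only control cultures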; details: S. cerevisiae CLN2oe strain, hits give high values
In short: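 Growth of a genetically modified yeast strain is measured after compound exposure and compared with cultures given vehicle alone.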

[9] = NCI Yeast Anticancer Drug Screen. Data for the cln2 rad14 strain (AID 165);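 further: 0% = growth equal to vehicle treated cultures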; details: S. cerevisiae cln2 rad14 strain, hits give high values
In short: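 Compounds are applied to the cln2 rad14 yeast strain, and growth is then compared with that of vehicle-treated cultures to give inhibition.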

[10] = NCI Yeast Anticancer Drug Screen. Data for the bub3 strain (AID 167); details: S. cerevisiae bub3 mutant strain, hits give high values
In short: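 Part of a panel of yeast mutants defective in DNA damage repair or cell cycle regulation. Each strain is grown with compound, and inhibition is calculated relative to solvent-treated cultures.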

[11] = NCI Yeast Anticancer Drug Screen. Data for the wt2 strain (AID 169);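 further: 0% = growth of vehicle-treated yeast cultures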; details: S. cerevisiae wt2 strain growth inhibition, hits give high values
In short: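 This strain belongs to a panel of yeast strains with defined genetic alterations in DNA damage repair or cell cycle control. Compounds are applied, and growth inhibition is measured against vehicle-treated cultures.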

[12] = NCI Yeast Anticancer Drug Screen. Data for the mlh1 strain (AID 171);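 further: 0% = growth of vehicle-treated control cultures of the same strain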; details: S. cerevisiae mlh1 strain growth inhibition, hits give high values
In short: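 Growth of the mutant yeast strain after compound exposure, expressed as inhibition relative to vehicle-only controls.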

[13] = NCI Yeast Anticancer Drug Screen. Data for the sgs1 strain (AID 173);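 further: 0% = growth of vehicle-only control cultures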; details: S. cerevisiae sgs1 mutant, hits give high values
In short: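 Growth of a yeast strain bearing a defined genetic alteration is measured after compound treatment. Inhibition is expressed relative to vehicle-only controls.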

[14] = NCI Yeast Anticancer Drug Screen. Data for the mlh1 rad18 strain (AID 175); details: S. cerevisiae mlh1 rad18 strain growth inhibition, hits give high values
In short: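 Read-out is yeast growth inhibition, calculated against vehicle-only controls. The compound was applied to a strain engineered with DNA damage repair alterations.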

[15] = NCI Yeast Anticancer Drug Screen. Data for the rad18 strain (AID 177); details: S. cerevisiae rad18 mutant growth inhibition, hits give high values
In short: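 Growth of the mutant yeast strain after compound exposure, normalised to vehicle-only cultures.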

[16] = NCI Yeast Anticancer Drug Screen. Data for the mgt1 strain (AID 153); details: S. cerevisiae mgt1 mutant growth inhibition, hits give high values
In short: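 Strain: mgt1 yeast, one of a set carrying defined DNA damage repair or cell cycle control alterations. Compound-treated growth compared with vehicle.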

[17] = at 5.0 µM (retest, dose inferred, filed as 0.5)
[18] = at 50.0 µM (retest, dose inferred, filed as 5.0)

Measured: growth inhibition

O=c1c2ccccc2ncn1COCc1ccccc1
active: [7]; at 50.0 µM 89.5% | [9]; [18] 75% | [10]; [18] 88% | [10]; at 50.0 µM 74.3%
inactive: [1]; at 1.2 µM -4% | [1]; at 3.7 µM 3% | [1]; at 11.0 µM -22% | [1]; at 33.0 µM -16% | [1]; at 100.0 µM 2% | [2]; at 1.2 µM -2% | [2]; at 3.7 µM -19% | [2]; at 11.0 µM -11% | [2]; at 33.0 µM -13% | [2]; at 100.0 µM 8% | [3]; at 1.2 µM -31% | [3]; at 3.7 µM -30% | [3]; at 11.0 µM -28% | [3]; at 33.0 µM -21% | [3]; at 100.0 µM 8% | [4]; at 1.2 µM -10% | [4]; at 3.7 µM 2% | [4]; [17] 14% | [4]; at 11.0 µM 3% | [4]; at 33.0 µM 9% | [4]; [18] 19% | [4]; at 50.0 µM 1.9% | [4]; at 100.0 µM 23% | [5]; at 1.2 µM -12% | [5]; at 3.7 µM -15% | [5]; [17] 14% | [5]; at 11.0 µM -11% | [5]; at 33.0 µM 2% | [5]; [18] 15% | [5]; at 50.0 µM -6.6% | [5]; at 100.0 µM 26% | [6]; at 1.2 µM -13% | [6]; at 3.7 µM 0% | [6]; at 11.0 µM -15% | [6]; at 33.0 µM -6% | [6]; at 100.0 µM 5% | [7]; [17] 13% | [7]; [18] 69% | [8]; at 1.2 µM -26% | [8]; at 3.7 µM -15% | [8]; at 11.0 µM -12% | [8]; at 33.0 µM -20% | [8]; at 100.0 µM -9% | [9]; [17] 12% | [9]; at 50.0 µM 52.4% | [10]; at 1.2 µM -20% | [10]; at 3.7 µM -18% | [10]; [17] 7% | [10]; at 11.0 µM -7% | [10]; at 33.0 µM 29% | [10]; at 100.0 µM 58% | [11]; at 1.2 µM -16% | [11]; at 3.7 µM -3% | [11]; at 11.0 µM -7% | [11]; at 33.0 µM -3% | [11]; at 100.0 µM 15% | [12]; at 1.2 µM 0% | [12]; at 3.7 µM 12% | [12]; at 11.0 µM -4% | [12]; at 33.0 µM 6% | [12]; at 100.0 µM 27% | [13]; at 1.2 µM -49% | [13]; at 3.7 µM -34% | [13]; at 11.0 µM -37% | [13]; at 33.0 µM -21% | [13]; at 100.0 µM -7% | [14]; [17] 18% | [14]; [18] 30% | [14]; at 50.0 µM -22.1% | [15]; at 1.2 µM -3% | [15]; at 3.7 µM -5% | [15]; at 11.0 µM 3% | [15]; at 33.0 µM 9% | [15]; at 100.0 µM 26%

CC(C)(Br)C(=O)/C=C/c1ccc(Cl)c(Cl)c1
active: [7]; [18] 77% | [7]; at 50.0 µM 85.8% | [10]; at 50.0 µM 78.9% | [14]; [18] 78% | [14]; at 50.0 µM 82.8%
inactive: [1]; at 1.2 µM 2% | [1]; at 3.7 µM 3% | [1]; at 11.0 µM -1% | [1]; at 33.0 µM 2% | [1]; at 100.0 µM -4% | [2]; at 1.2 µM -2% | [2]; at 3.7 µM -1% | [2]; at 11.0 µM -3% | [2]; at 33.0 µM 0% | [2]; at 100.0 µM 1% | [3]; at 1.2 µM 4% | [3]; at 3.7 µM 3% | [3]; at 11.0 µM 3% | [3]; at 33.0 µM 3% | [3]; at 100.0 µM 3% | [16]; at 1.2 µM -4% | [16]; at 3.7 µM 0% | [16]; at 11.0 µM -1% | [16]; at 33.0 µM 0% | [16]; at 100.0 µM 0% | [5]; at 1.2 µM -1% | [5]; at 3.7 µM 1% | [5]; [17] 16% | [5]; at 11.0 µM -1% | [5]; at 33.0 µM 1% | [5]; [18] 49% | [5]; at 50.0 µM 48.2% | [5]; at 100.0 µM -1% | [6]; at 1.2 µM 4% | [6]; at 3.7 µM 2% | [6]; at 11.0 µM 1% | [6]; at 33.0 µM 2% | [6]; at 100.0 µM 3% | [7]; [17] 33% | [8]; at 1.2 µM -3% | [8]; at 3.7 µM -1% | [8]; at 11.0 µM -5% | [8]; at 33.0 µM 0% | [8]; at 100.0 µM 0% | [9]; [17] 7% | [9]; [18] 28% | [9]; at 50.0 µM 52% | [10]; at 1.2 µM -2% | [10]; at 3.7 µM -3% | [10]; [17] 7% | [10]; at 11.0 µM -2% | [10]; at 33.0 µM -1% | [10]; [18] 56% | [10]; at 100.0 µM -2% | [11]; at 1.2 µM -5% | [11]; at 3.7 µM -10% | [11]; at 11.0 µM -12% | [11]; at 33.0 µM -10% | [11]; at 100.0 µM -8% | [12]; at 1.2 µM -2% | [12]; at 3.7 µM -1% | [12]; at 11.0 µM -2% | [12]; at 33.0 µM 1% | [12]; at 100.0 µM 3% | [13]; at 1.2 µM -1% | [13]; at 3.7 µM -3% | [13]; at 11.0 µM 12% | [13]; at 33.0 µM 7% | [13]; at 100.0 µM 17% | [14]; [17] 27% | [15]; at 1.2 µM 3% | [15]; at 3.7 µM 6% | [15]; at 11.0 µM 3% | [15]; at 33.0 µM 7% | [15]; at 100.0 µM 50%
